# Test results taken from PubChem BioAssay.
# “And” between values parts separate entries of the source, which are not always exact repeats. Equal entries are not always repeated. The source made the active and inactive calls.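 Rule for the calls, unless noted: active = thallium flux through the channel raised or lowered by more than 3 SD from vehicle-only wells, actives on both sides; inactive = the rest.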
# Legend:
# [1] = stimulators of nuclear beta-catenin in C2C12, primary screen, imaging, WNT3A-conditioned medium, mouse C2C12, NPC library (AID 1117326; in the data active = nuclear beta-catenin stimulation mostly above about 4.2%, no sharp cut-off; inactive = mostly below about 10%); settings: stronger effect = higher value
# [2] = stimulators of insulin release from INS-1E, primary screen, cell-based, 5 mM glucose, NPC library (AID 1117329;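 active = compound raises insulin release from rat beta cells at 5 mM glucose, no numeric limit stated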); settings: rat INS-1E insulin secretion, at 10 µM, stronger effect = higher value
# [3] = growth inhibition of GSK3B-pretreated HCT116 cells – cell-based, CellTiter-Glo, 0.2 to 20 µM (AID 1117336;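 active = compounds lowering colon cancer cell viability after pretreatment blocking the GSK3B kinase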); settings: HCT116 viability after GSK3B inhibitor, at 20 µM, stronger effect = higher value
# [4] = inhibition of endothelial tube formation, primary screen, imaging, VEGF stimulated, CD31 staining, tube area, NPC library (AID 1117340;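 active = compound that reduces growth-factor-driven endothelial tube area in a mixed cell culture, no cutoff stated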); settings: VEGF-stimulated ADSC/ECFC co-culture, at 10 µM, stronger effect = higher value
# [5] = glucagon-like peptide 1 release enhancers, primary assay, NCI-H716 cell line, NPC library (AID 1117341;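 active = compound raises GLP1 secretion from the human gut endocrine cells, with no numeric limit stated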); settings: NCI-H716 cells, at 10 µM, stronger effect = higher value
# [6] = HCT116 colon cancer cell growth inhibition, primary screen, CellTiter-Glo luminescence, NPC library (AID 1117342;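 active = compounds that lower survival of HCT116 colon cancer cells in the luminescence readout, no numeric limit stated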); settings: at 20 µM (top of the series)
# [7] = CellTiter-Glo luminescent readout of SW480 viability loss, NPC library primary (AID 1117343;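 active = compounds that lower viability of the colon cancer cells in the luminescence readout, with no numeric limit stated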); settings: CellTiter-Glo luminescence; at 20 µM (top of the series)
# [8] = decreased DLD-1 cellular survival, CellTiter-Glo luminescent readout, NPC compound collection, primary HTS (AID 1117346;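 active = compounds that lower survival of DLD-1 colon cancer cells in the luminescence readout, no cutoff given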); settings: DLD-1 viability, CellTiter-Glo luminescence; at 20 µM (top of the series)
# [9] = target: 6-phosphogluconate dehydrogenase, decarboxylating (Homo sapiens) (UniProt P52209); assay: 6PGD enzyme inhibitors, primary screen, biochemical, human, recombinant enzyme, NADPH absorbance (AID 1159550;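 active = at least 20% inhibition of 6-phosphogluconate dehydrogenase activity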); settings: recombinant 6PGD, NADPH absorbance 341 nm; at 10 µM; stronger effect = higher value
# [10] = modulation of C. elegans fzo-1 (AID 1259413; call rule not given here;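 note: fzo-1 mutant C. elegans worms in liquid wells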); settings: C. elegans fzo-1 modulator screen, mean read-out; stronger effect = higher value
# [11] = differential killing of epithelial or mesenchymal cells, primary screen, imaging, PC-3E GFP, TEM4-18 mCherry, co-culture (AID 1345086;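 active = compounds killing one labelled cell type while sparing the other, by normalised counts and ratio limits, not self-fluorescent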;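 for all read-outs here: cells exposed to compound for 72 h before imaging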;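 for red/green cell ratio (normalised): normalised mesenchymal count divided by normalised epithelial count so high means epithelial killing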); settings: imaging cell counts, at 1 µM; for red/green cell ratio (normalised): actives lie on both sides, counts scaled to control wells, 1 = unselective
# [12] = sensitizers of A549 cells to miR-34 induction, primary screen, imaging, A549 dox-inducible miR-34, nuclei and caspase counts (AID 1347080); settings: A549 miR-34 inducible, Hoechst nuclei count, 48 h
# [13] = survival rescue of mitochondrial mutant cells in low glucose, primary screen, MELAS cybrids, Rieske KO mouse fibroblasts, CellTiter-Glo (AID 1508586;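 active = mean z-score across replicates of 1.96 or higher in either the MELAS or the Rieske mutant cell line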;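 note: z relative to plate mean and SD of compound and empty wells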)
# [14] = target: NAD(+) hydrolase SARM1 (Homo sapiens) (UniProt Q6SZW1); assay: SARM1 TIR NADase inhibitors, cell lysate, NAD-Glo luminescence (AID 1508614;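 active = compound whose remaining NAD level is above about 45 nM, limit read from the data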;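 note: higher remaining NAD means stronger inhibition of SARM1 NADase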); settings: SAM-TIR HEK293T lysate NADase, at 1 µM, stronger effect = higher value
# [15] = target: Mitogen-activated protein kinase 7 (Homo sapiens) (UniProt Q13164); assay: ERK5 transactivation activators in reporter cells, primary screen, cell-based, HTS (AID 1508626;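 active = luciferase signal above three times the same-plate solvent-only control wells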;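 note: luciferase driven by Gal4-ERK5 fusion binding five Gal4 sites before minimal TATA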); settings: HeLa Gal4-ERK5 transactivation, 18 h, at 5 µM, stronger effect = higher value
# F380Y = assay: modulators of BK channel variants, profiling panel, selectivity assay, cell-based, U2OS BacMam, thallium flux, beta subunits (AID 1259406); settings: at 30 µM;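 note: initial slope of Thallos dye fluorescence rise after thallium is added; log ratio against the mean of 0.3% DMSO vehicle wells on the same plate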
# F380Y/beta1 = assay: as above; settings: at 30 µM
# F380Y/beta2Delta = assay: as above; settings: at 30 µM
# [16] = measured here: epithelial PC-3E GFP cell survival
# [17] = measured here: mesenchymal TEM4-18 mCherry cell survival
# [18] = MELAS cybrid survival, CellTiter-Glo 48 h, stronger effect = higher value
# [19] = Rieske KO mouse fibroblast survival, CellTiter-Glo 72 h
# 6-phosphogluconate dehydrogenase, decarboxylating (Homo sapiens), sequence (P52209 whole entry, looked up): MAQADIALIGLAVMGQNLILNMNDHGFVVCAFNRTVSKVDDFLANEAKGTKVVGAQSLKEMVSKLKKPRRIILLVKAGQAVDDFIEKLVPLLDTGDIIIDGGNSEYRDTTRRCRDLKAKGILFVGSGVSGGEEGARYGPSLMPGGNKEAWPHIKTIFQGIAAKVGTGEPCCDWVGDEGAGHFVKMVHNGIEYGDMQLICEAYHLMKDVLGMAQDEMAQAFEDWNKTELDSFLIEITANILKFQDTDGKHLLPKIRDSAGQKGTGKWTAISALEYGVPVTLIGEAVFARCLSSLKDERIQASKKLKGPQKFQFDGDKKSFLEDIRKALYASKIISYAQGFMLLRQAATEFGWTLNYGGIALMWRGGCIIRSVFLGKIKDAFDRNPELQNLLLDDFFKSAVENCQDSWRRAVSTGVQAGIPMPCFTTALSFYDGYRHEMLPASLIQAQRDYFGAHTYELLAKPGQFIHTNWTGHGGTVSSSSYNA
# NAD(+) hydrolase SARM1 (Homo sapiens), sequence (Q6SZW1 whole entry, looked up, the tested form may be a part): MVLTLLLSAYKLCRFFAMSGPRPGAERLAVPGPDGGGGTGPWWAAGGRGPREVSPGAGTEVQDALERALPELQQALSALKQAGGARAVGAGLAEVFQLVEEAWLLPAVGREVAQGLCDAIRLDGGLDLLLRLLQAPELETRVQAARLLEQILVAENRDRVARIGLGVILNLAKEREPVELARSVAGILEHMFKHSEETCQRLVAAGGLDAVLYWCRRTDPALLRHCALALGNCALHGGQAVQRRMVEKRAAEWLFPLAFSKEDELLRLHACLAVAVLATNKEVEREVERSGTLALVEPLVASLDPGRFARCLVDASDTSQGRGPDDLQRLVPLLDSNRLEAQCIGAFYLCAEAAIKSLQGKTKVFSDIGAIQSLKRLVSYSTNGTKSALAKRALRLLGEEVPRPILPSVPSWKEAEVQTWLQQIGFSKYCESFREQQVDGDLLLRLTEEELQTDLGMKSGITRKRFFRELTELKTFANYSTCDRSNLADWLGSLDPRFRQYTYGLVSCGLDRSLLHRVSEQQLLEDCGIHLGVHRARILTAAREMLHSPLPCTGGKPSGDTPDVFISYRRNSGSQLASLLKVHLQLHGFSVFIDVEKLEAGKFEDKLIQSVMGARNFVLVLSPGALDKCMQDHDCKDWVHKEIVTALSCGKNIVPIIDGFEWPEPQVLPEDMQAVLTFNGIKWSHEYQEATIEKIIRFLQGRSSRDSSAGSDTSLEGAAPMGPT
# Mitogen-activated protein kinase 7 (Homo sapiens), sequence (Q13164 whole entry, looked up, the tested form may be a part): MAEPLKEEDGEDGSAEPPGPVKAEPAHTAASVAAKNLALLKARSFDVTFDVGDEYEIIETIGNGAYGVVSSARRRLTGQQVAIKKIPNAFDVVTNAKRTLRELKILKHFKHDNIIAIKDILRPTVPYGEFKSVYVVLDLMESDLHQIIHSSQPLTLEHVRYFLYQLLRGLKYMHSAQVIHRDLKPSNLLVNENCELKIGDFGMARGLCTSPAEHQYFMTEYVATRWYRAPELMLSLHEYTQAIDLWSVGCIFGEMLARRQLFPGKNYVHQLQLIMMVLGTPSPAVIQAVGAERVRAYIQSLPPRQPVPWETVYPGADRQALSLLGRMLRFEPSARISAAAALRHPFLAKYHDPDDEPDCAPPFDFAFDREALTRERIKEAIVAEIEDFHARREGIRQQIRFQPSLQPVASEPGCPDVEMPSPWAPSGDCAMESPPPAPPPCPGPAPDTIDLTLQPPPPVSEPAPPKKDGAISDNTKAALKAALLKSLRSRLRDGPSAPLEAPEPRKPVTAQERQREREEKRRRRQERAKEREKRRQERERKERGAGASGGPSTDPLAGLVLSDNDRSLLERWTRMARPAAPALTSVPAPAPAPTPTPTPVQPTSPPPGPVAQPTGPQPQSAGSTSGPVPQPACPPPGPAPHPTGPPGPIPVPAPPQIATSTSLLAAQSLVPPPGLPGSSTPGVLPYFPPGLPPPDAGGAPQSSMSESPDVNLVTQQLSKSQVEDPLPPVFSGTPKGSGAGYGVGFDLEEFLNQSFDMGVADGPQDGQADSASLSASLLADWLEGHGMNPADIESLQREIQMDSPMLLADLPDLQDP
smiles,measurement,setting,value
CCCc1cc(=O)[nH]c(=S)[nH]1,nuclear beta-catenin stimulation,[1]; at 10 µM,0.6% (inactive)
same,nuclear beta-catenin stimulation,"[1]; stimulation, at 2 µM",0.8%
same,insulin secretion stimulation,[2],-0.9% (inactive)
same,viability decrease,[3],-14.4% (inactive)
same,tube area decrease,[4],8.2% (inactive)
same,GLP1 secretion stimulation,[5],-0.8% (inactive)
same,inhibition of viability,[6],-19.2% (inactive)
same,viability decrease (inhibition),[7],-1.9% (inactive)
same,viability decrease (inhibition),[8],-28.7% (inactive)
same,inhibition,[9],-7.2% (inactive)
same,mean signal,[10],248 (inactive)
same,red/green cell ratio (normalised),[11],1.26 (inactive)
same,normalised cell number,[11]; [16],1.05
same,normalised cell number,[11]; [17],1.32
same,fold change,[12]; measured here: relative caspase fold change +Dox/-Dox,1.49 and 1.36 and 2.91
same,cell count,"[12]; measured here: total cells with miR-34 induction, stronger effect = lower value",10600 and 9200 and 7970
same,z-score,[13]; [18],-0.276 (inactive) and 0.0359 (inactive)
same,z-score,[13]; [19],0.644 and -0.188
same,remaining NAD,[14],10 nM (inactive)
same,luciferase signal,[15],88 AU (inactive)
same,log fold change Tl+ flux,F380Y,0.00762 (inactive)
same,log fold change Tl+ flux,F380Y/beta1,-0.132 (active)
same,log fold change Tl+ flux,F380Y/beta2Delta,-0.0326 (inactive)
N[C@@H](Cc1cc(I)c(Oc2cc(I)c(O)c(I)c2)c(I)c1)C(=O)O,nuclear beta-catenin stimulation,[1]; at 10 µM,-0.2% (inactive)
same,nuclear beta-catenin stimulation,"[1]; stimulation, at 2 µM",-1.8%
same,insulin secretion stimulation,[2],1.4% (inactive)
same,viability decrease,[3],24.1% (inactive)
same,tube area decrease,[4],5.6% (inactive)
same,GLP1 secretion stimulation,[5],0.1% (inactive)
same,inhibition of viability,[6],36.7% (inactive)
same,viability decrease (inhibition),[7],26% (inactive)
same,viability decrease (inhibition),[8],-2% (inactive)
same,inhibition,[9],12.1% (inactive)
same,mean signal,[10],252 (inactive)
same,red/green cell ratio (normalised),[11],1.06 (inactive)
same,normalised cell number,[11]; [16],0.96
same,normalised cell number,[11]; [17],1.02
same,z-score,[13]; [18],-0.661 (inactive) and -0.549 (inactive)
same,z-score,[13]; [19],-0.144 and -1.61
same,remaining NAD,[14],10 nM (inactive)
same,luciferase signal,[15],112 AU (inactive)
same,log fold change Tl+ flux,F380Y,-0.00167 (inactive)
same,log fold change Tl+ flux,F380Y/beta1,0.13 (active)
same,log fold change Tl+ flux,F380Y/beta2Delta,0.163 (active)
CC1=NS(=O)(=O)c2cc(Cl)ccc2N1,nuclear beta-catenin stimulation,[1]; at 10 µM,0.5% (inactive)
same,nuclear beta-catenin stimulation,"[1]; stimulation, at 2 µM",2.4%
same,insulin secretion stimulation,[2],1.9% (inactive)
same,viability decrease,[3],2.4% (inactive)
same,tube area decrease,[4],0.4% (inactive)
same,GLP1 secretion stimulation,[5],0.6% (inactive)
same,inhibition of viability,[6],26.2% (inactive)
same,viability decrease (inhibition),[7],8.5% (active)
same,viability decrease (inhibition),[8],1.1% (inactive)
same,inhibition,[9],4.77% (inactive)
same,mean signal,[10],242 (inactive)
same,red/green cell ratio (normalised),[11],1.18 (inactive)
same,normalised cell number,[11]; [16],0.96
same,normalised cell number,[11]; [17],1.14
same,z-score,[13]; [18],-0.405 (inactive) and -0.0836 (inactive)
same,z-score,[13]; [19],0.049 and -0.314
same,remaining NAD,[14],10 nM (inactive)
same,luciferase signal,[15],68 AU (inactive)
same,log fold change Tl+ flux,F380Y,-0.0365 (inactive)
same,log fold change Tl+ flux,F380Y/beta1,-0.0354 (inactive)
same,log fold change Tl+ flux,F380Y/beta2Delta,0.0204 (inactive)
